From PubChem
Shown are actives, neighbours in structure and some others; about 2.4% of the full set was active somewhere.
POLI inh – DNA polymerase iota (human) inhibition. Pol iota fluorescent replication assay, 10 min. AID 588590. Potency, µM (top dose mostly 115 µM), without a hit: at the top dose activity, negative = inhibition, hits mostly inhibitors. Q9UNA4. actives 1% (n = 390,000)
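Fluorescent replication assay read twice, at 0 min and 10 min after adding 50 nM (final) substrate. Enzyme (10 nM) and compounds were first incubated 15 min at room temperature; enzyme-free buffer wells were negative controls.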
FEN1 inh – blocks human flap endonuclease 1. AID 588795. P39748. actives 0.35% (n = 390,000). Recombinant FEN1 flap cleavage, fluorescence, 15 min. Potency, µM (highest dose often 114 µM), for the others: at the highest dose activity change, negative = inhibition, usual class: inhibitors; further: on the % scale 0 is the no-effect control and ±100 the full control effect; nearly all actives have a fitted effect of over 65% in size
Target sequence (P39748 whole entry, looked up): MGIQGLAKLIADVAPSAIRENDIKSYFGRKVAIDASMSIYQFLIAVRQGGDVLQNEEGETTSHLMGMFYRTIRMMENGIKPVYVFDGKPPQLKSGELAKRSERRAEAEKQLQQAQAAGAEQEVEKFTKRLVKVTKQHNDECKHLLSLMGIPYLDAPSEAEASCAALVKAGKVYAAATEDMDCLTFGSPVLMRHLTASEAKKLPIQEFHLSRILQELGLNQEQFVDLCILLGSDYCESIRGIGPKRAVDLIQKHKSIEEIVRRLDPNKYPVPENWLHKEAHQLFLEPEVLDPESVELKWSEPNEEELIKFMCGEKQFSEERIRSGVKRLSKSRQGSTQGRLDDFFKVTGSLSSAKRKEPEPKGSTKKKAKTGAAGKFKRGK
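Quantitative HTS format: each compound was titrated, incubated with 10 nM nuclease for 15 min at room temperature, then challenged with flap substrate at 50 nM final. Signal change over 15 min gave concentration–effect curves.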
WRN inhibitor – inhibitors of human WRN helicase; Q14191; Potency, µM (top dose mostly 114 µM), without a hit: top-dose activity change, negative = inhibition, actives largely listed as inhibitors; actives 0.46% (n = 360,000); AID 651768; WRN helicase unwinding, fluorescent forked duplex, kinetic; further: on the % scale 0 is the no-effect control and ±100 the full control effect; nearly all actives have a fitted effect of over 55% in size
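WRN at 20 nM final preincubated with compound 15 min at room temperature; reaction started with 100 nM fluorophore/quencher forked duplex oligonucleotide and 2 mM ATP final. Unwinding followed kinetically by red fluorescence (ex 525, em 598 nm).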
POLH inh – DNA polymerase eta (human) inhibition; actives 1.2% (n = 390,000); recombinant Pol eta, fluorescent DNA replication assay; Potency, µM (doses to about 114 µM), for the others: at the top dose activity change, negative = inhibition, most hits filed as inhibitors; Q9Y253; further: on the % scale 0 is the no-effect control and ±100 the full control effect
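Fluorescent replication assay: 50 nM final substrate added after a 15 min room-temperature compound preincubation with 10 nM enzyme. Signal taken at 0 min and again at 10 min.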
Pol kappa inh – blocks human DNA polymerase kappa activity. Potency, µM (series often up to 107 µM), inactives show at the top dose activity, negative = inhibition, hits mostly inhibitors. purified Pol kappa, fluorescent DNA synthesis assay, 10 min. actives 0.53% (n = 400,000); further: on the % scale 0 is the no-effect control and ±100 the full control effect
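Activity was followed as the change in fluorescence between reads at 0 and 10 min after starting the reaction with 50 nM substrate. Beforehand, 10 nM polymerase had been preincubated with compound for 15 min at room temperature.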
Pol beta inh – blocks human DNA polymerase beta activity; Pol beta primer extension/strand displacement, fluorescence kinetic; AID 485314; actives 1.3% (n = 340,000); P06746; Potency, µM (titrated, usually from 114 µM), for inactives: top-dose activity change, negative = inhibition, most hits filed as inhibitors; further: on the % scale 0 is the no-effect control and ±100 the full control effect
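Homogeneous kinetic assay of primer extension and strand displacement by 10 nM Pol beta, preincubated 15 min at room temperature with compound before 50 nM substrate (final) was added. Read at 0 and 10 min; four-parameter Hill fit.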
* marks the source's active call; other numbers are inactive results; ? = inconclusive; · = no result shown; ! = not confirmed by another sample; [ ] = dose if it differs, or a comment. The call rests on the fitted dose curve; in most records, active means well fitted curve in the direction sought with a large enough effect; inconclusive means small, poorly fitted or top-dose-only effect, or another doubt; inactive means no such curve, though single readings can be large; an effect the other way counts as inactive or inconclusive. Potency means the concentration at half of the fitted maximal effect.

SMILES	POLI inh	FEN1 inh	WRN inhibitor	POLH inh	Pol kappa inh	Pol beta inh
CC(C)Cn1c(SCc2nnc(-c3cccs3)o2)nc(O)cc1=O	25µM*	-2%	-7%[57.1 µM]	?	-42%	-6%
Nc1nonc1C(=O)N/N=C/c1ccc(-c2cccc(C(=O)O)c2)o1	·	·	·	·	·	18µM*
Cc1ccc(/C=C/C(=O)N2CCN(S(=O)(=O)c3cccs3)CC2)o1	23%	-5%	-7%	-3%	-3%	1%
COc1ccc(NC(=O)/C(C#N)=C/c2ccc(-c3ccccc3C(=O)O)o2)cc1	18%	-14%	-15%	-17%	-22%	23%
Cc1ccc(NC(=O)Nc2ccc(S(N)(=O)=O)cc2)cc1	47%	0%	-1%	-10%	2%	-5%
CC(=O)N1CCC(C(=O)Nc2nnc(C(C)C)s2)CC1	12%	-2%	·	·	-18%	·
Cc1ccccc1OCC(=O)Nc1ccc2c(c1)OCO2	23%	-9%	-6%	-21%	-5%	20%
CN(CC(=O)NCCC1=CCCCC1)S(=O)(=O)c1ccc2c(c1)c(=O)n(C)c(=O)n2C	79µM*	-2%	-9%	-5%	-19%	5%
COc1ccccc1CNc1cc(-c2ccccc2Cl)ncn1	·	·	·	·	8%[60.1 µM]	·
COc1ccc(C(=O)Nc2cc(-c3nc4ccccc4s3)ccc2OC)cc1	3%	-12%	·	-17%	-5%	29%
CCC[C@@H]1CCCO[C@@](C(=O)NCc2cc(C)n(C)n2)(C(F)(F)F)C1	89µM*!	-14%	5%	-19%	?	·
CCOc1ccc(CCNC(=O)c2cnc3sc(N4CCCCCC4)nn3c2=O)cc1	89µM*	-1%	·	-12%	-1%	-9%
Cn1nc(-c2ccc(Cl)cc2)c2cc(C(=O)NCCN3CCOCC3)sc21	?	-18%	3%	11%	-3%	-6%
S=C(NCCCc1cnc[nH]1)NCCCN(Cc1ccc(Cl)cc1)c1cc(-c2ccccc2)ccn1	?	-17%	·	·	-19%	·
Cc1cc(NC(=O)CN2CCC(C)CC2)nc2c1c(=O)oc1ccccc12	?	17%	·	-17%	89µM*	-1%
CCN(CC)c1ccc(NC(=O)C2CCN(c3nnc(-n4cccc4)s3)CC2)c(C)c1	?	14%	·	2%	-9%	25µM*
COc1ccc(C(=O)NCCc2c[nH]c3ccccc23)cc1OC	13%	-11%	4%	2%	-10%	-30%
Cc1cc(C)c(NC(=O)c2cc(S(=O)(=O)N3CCCC3)cn2C)c(C)c1	-9%	20%	·	-4%	-13%[60.1 µM]	-12%
C=C1CCC(C)C(C)(CCC2=CCOC2=O)C/C=C\C=C/1C(=O)O (stereo not given)	?	-4%	-15%	28µM*	?	2%
Cc1nc2c(C(=O)NCCc3ccc(Cl)cc3)c[nH]n2c(=O)c1Cc1ccc(Cl)cc1	79µM*	?	·	89µM*	?	22µM*
CC1=CC(C)(C)NC(=S)N1c1cccc2cc(S(=O)(=O)O)ccc12	?	?	-22%	13µM*	-18%	50µM*
O=C(Nc1ccccc1F)c1coc(=O)c(Br)c1	28µM*	?	?	79µM*	32µM*	13µM*
O=c1n(Cc2ccc([N+](=O)[O-])cc2)c2ccccc2c2nc(-c3ccccc3)nn12	?	2%	·	-3%	-16%[60.1 µM]	0%
[N-]=C=C1C(=O)NC(=O)C([n+]2ccc(-c3ccncc3)cc2)C1c1ccccc1C(F)(F)F (stereo not given)	16µM*	10%	-14%	-25%	-12%	-1%
